Active and inactive are the calls of the source. Rule for the calls: active = hit-call score of the fitted dose curve at least 0.9, where 1 is the maximum; inactive = score below 0.9.
Legend:
[1] = CEETOX_H295R_PROG: CeeTox H295R High-throughput Steroidogenesis Assay for Progesterone (PROG) (AID 2283442); conditions: actives raise or lower the signal;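 note: human H295R adrenal cells primed with 10 µM forskolin before dosing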
Procedure, shortened: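 Measured analyte is progesterone secreted by H295R cells at 48 h of chemical treatment, following 10 uM forskolin priming. Quantitation used HPLC-MS/MS against a 7-point standard curve; cytotoxicity was checked by MTT absorbance.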

[2] = read-out: Fatty acid synthase (Homo sapiens) (UniProt P49327); test: LTEA_HepaRG_FASN: Life Technologies and Expression Analysis (LTEA) Assay for Fatty Acid Synthase (FASN) using HepaRG (AID 2283448); conditions: mRNA level, 48 h; actives raise or lower the signal;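 for AC50: differentiated human HepaRG liver cells in serum-free induction medium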
Procedure, shortened: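 FASN expression changes, up or down relative to 0.5% DMSO, were measured by qRT-PCR in human HepaRG cells after 48 h treatment with chemicals at eight concentrations (half-log steps from 100 uM).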

[3] = read-out: Cyclin D2 (CCND2), CCND2 (gene 894); test: LTEA_HepaRG_CCND2: Life Technologies and Expression Analysis (LTEA) Assay for Cyclin D2 (CCND2) using HepaRG (AID 2283449); conditions: mRNA level, 48 h; actives raise or lower the signal
Procedure, shortened: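 Read-out is CCND2 mRNA level measured by qRT-PCR in human HepaRG liver cells and normalised to three housekeeping genes. Chemicals were applied for 48 h at up to 100 uM, with gain or loss fitted relative to 0.5% DMSO.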

[4] = read-out: Cyclin Dependent Kinase Inhibitor 1A (CDKN1A), CDKN1A (gene 1026); test: LTEA_HepaRG_CDKN1A: Life Technologies and Expression Analysis (LTEA) Assay for Cyclin Dependent Kinase Inhibitor 1A (CDKN1A) using HepaRG (AID 2283450); conditions: mRNA level, 48 h; actives raise or lower the signal
Procedure, shortened: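 Gain or loss of CDKN1A transcript is scored by bidirectional fitting against 0.5% DMSO vehicle. Human HepaRG cultures receive chemicals for 48 h across an 8-point series peaking at 100 uM; expression comes from qRT-PCR.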

[5] = read-out: Cyclin D1 (CCND1), CCND1 (gene 595); test: LTEA_HepaRG_CCND1: Life Technologies and Expression Analysis (LTEA) Assay for Cyclin D1 (CCND1) using HepaRG (AID 2283451); conditions: mRNA level, 48 h; actives raise or lower the signal;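 for AC50: differentiated human HepaRG liver cells in serum-free induction medium; TaqMan qRT-PCR transcript level normalised to ACTB GAPDH and POLR2A housekeeping genes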
Procedure, shortened: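 Expression change is measured by qRT-PCR in HepaRG cells after 48 h treatment across eight concentrations topping at 100 uM, with duplicate wells and DMSO (0.5%) serving as baseline for bidirectional fitting.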

[6] = read-out: catalase (CAT), CAT (gene 847); test: LTEA_HepaRG_CAT: Life Technologies and Expression Analysis (LTEA) Assay for catalase (CAT) using HepaRG (AID 2283452); conditions: mRNA level, 48 h; actives raise or lower the signal;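 for AC50: TaqMan qRT-PCR signal normalized to ACTB GAPDH and POLR2A housekeeping genes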
Procedure, shortened: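 Expression of CAT was quantified by TaqMan qRT-PCR with ACTB/GAPDH/POLR2A normalization after 48 h chemical exposure of HepaRG. Eight-point half-log series, top 100 uM, in 0.5% DMSO; gain or loss fitted against vehicle.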

[7] = read-out: flavin-containing dimethylaniline monooxygenases 3 (FMO3), FMO3 (gene 2328); test: LTEA_HepaRG_FMO3: Life Technologies and Expression Analysis (LTEA) Assay for flavin-containing dimethylaniline monooxygenases 3 (FMO3) using HepaRG (AID 2283453); conditions: mRNA level, 48 h; actives raise or lower the signal;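 for AC50: differentiated human HepaRG liver cells in serum-free induction medium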
Procedure, shortened: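 Differentiated HepaRG cells in serum-free induction medium, exposed 48 h in duplicate to 8 half-log concentrations up to 100 uM in 0.5% DMSO. FMO3 mRNA by qRT-PCR, normalized to ACTB, GAPDH, POLR2A; bidirectional fit vs DMSO.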

[8] = read-out: Cytochrome P450 (CYP1A1), CYP1A1 (gene 1543); test: LTEA_HepaRG_CYP1A1: Life Technologies and Expression Analysis (LTEA) Assay for Cytochrome P450 (CYP1A1) using HepaRG (AID 2283454); conditions: mRNA level, 48 h; actives raise or lower the signal
Procedure, shortened: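 Using HepaRG cultures with 0.5% DMSO as vehicle, eight-concentration exposures (max 100 uM) lasted 48 h. Transcript levels were measured by TaqMan qRT-PCR and normalized to ACTB, GAPDH and POLR2A.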

[9] = read-out: CFLAR gene, CFLAR (gene 8837); test: LTEA_HepaRG_CFLAR: Life Technologies and Expression Analysis (LTEA) Assay for CFLAR gene using HepaRG (AID 2283455); conditions: mRNA level, 48 h; actives raise or lower the signal
Procedure, shortened: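 HepaRG, 48 h exposure, 8-pt conc-response (100 uM top, half-log), 0.5% DMSO vehicle, duplicates. CFLAR expression by qRT-PCR; ACTB/GAPDH/POLR2A normalization; gain or loss fit vs DMSO baseline.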

[10] = read-out: Forkhead box O1 (FOXO1), FOXO1 (gene 2308); test: LTEA_HepaRG_FOXO1: Life Technologies and Expression Analysis (LTEA) Assay for Forkhead box O1 (FOXO1) using HepaRG (AID 2283456); conditions: mRNA level, 48 h; actives raise or lower the signal
Procedure, shortened: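 Readout is FOXO1 transcript level by multiplexed qRT-PCR against three housekeeping genes, curve-fitted in both directions relative to 0.5% DMSO vehicle. Human HepaRG cultures received chemicals for 48 h, up to 100 uM in half-log steps.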

[11] = read-out: growth arrest and DNA damage 45 (GADD45A), GADD45A (gene 1647); test: LTEA_HepaRG_GADD45A: Life Technologies and Expression Analysis (LTEA) Assay for growth arrest and DNA damage 45 (GADD45A) using HepaRG (AID 2283458); conditions: mRNA level, 48 h; actives raise or lower the signal
Procedure, shortened: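 Cells plated and cultured 48 h, switched to serum-free induction medium, then dosed for 48 h (100 uM top, half-log dilutions, 0.5% DMSO). RNA was isolated and transcript measured by Fluidigm qRT-PCR.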

[12] = read-out: Forkhead box O3 (FOXO3), FOXO3 (gene 2309); test: LTEA_HepaRG_FOXO3: Life Technologies and Expression Analysis (LTEA) Assay for Forkhead box O3 (FOXO3) using HepaRG (AID 2283459); conditions: mRNA level, 48 h; actives raise or lower the signal
Procedure, shortened: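 HepaRG, 48 h post-dose; 8 conc., half-log from 100 uM, 0.5% DMSO, duplicates; serum-free induction medium. Readout: FOXO3 mRNA, TaqMan qRT-PCR, housekeeping-normalized. Bidirectional curve fit vs DMSO baseline.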

[13] = read-out: ABC Transporter (ABCB1), ABCB1 (gene 5243); test: LTEA_HepaRG_ABCB1: Life Technologies and Expression Analysis (LTEA) Assay for ABC Transporter (ABCB1) using HepaRG (AID 2283460); conditions: mRNA level, 48 h; actives raise or lower the signal
Procedure, shortened: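 Expression of ABCB1 was quantified by qRT-PCR against three housekeeping genes after human HepaRG cultures received test chemicals for 48 hours. Concentrations spanned eight half-log steps topping at 100 uM in 0.5% DMSO; gain or loss of signal was fitted relative to vehicle.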

[14] = read-out: growth arrest and DNA damage 45 (GADD45B), GADD45B (gene 4616); test: LTEA_HepaRG_GADD45B: Life Technologies and Expression Analysis (LTEA) Assay for growth arrest and DNA damage 45 (GADD45B) using HepaRG (AID 2283461); conditions: mRNA level, 48 h; actives raise or lower the signal
Procedure, shortened: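 Human HepaRG monolayers receive chemicals for 48 h at eight half-log concentrations, highest 100 uM, in 0.5% DMSO. Expression is measured by TaqMan qRT-PCR and normalized to ACTB, GAPDH and POLR2A.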

[15] = read-out: ABC Transporter (ABCC3), ABCC3 (gene 8714); test: LTEA_HepaRG_ABCC3: Life Technologies and Expression Analysis (LTEA) Assay for ABC Transporter (ABCC3) using HepaRG (AID 2283462); conditions: mRNA level, 48 h; actives raise or lower the signal
Procedure, shortened: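 Transcriptional change of ABCC3 in HepaRG after 48 h treatment, determined by qRT-PCR normalized to endogenous controls. Concentrations spanned eight half-log steps to 100 uM in 0.5% DMSO.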

[16] = read-out: ABC Transporter (ABCB11), ABCB11 (gene 8647); test: LTEA_HepaRG_ABCB11: Life Technologies and Expression Analysis (LTEA) Assay for ABC Transporter (ABCB11) using HepaRG (AID 2283463); conditions: mRNA level, 48 h; actives raise or lower the signal
Procedure, shortened: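 ABCB11 transcript levels are read by Fluidigm TaqMan qRT-PCR after 48 h chemical treatment of human HepaRG cells. Concentrations span 100 uM downward in half-log steps with 0.5% DMSO; gain or loss is fitted against DMSO controls.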

[17] = read-out: ABC Transporter (ABCC2), ABCC2 (gene 1244); test: LTEA_HepaRG_ABCC2: Life Technologies and Expression Analysis (LTEA) Assay for ABC Transporter (ABCC2) using HepaRG (AID 2283464); conditions: mRNA level, 48 h; actives raise or lower the signal
Procedure, shortened: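 After plating and 48 h culture, HepaRG medium is replaced with serum-free induction medium and chemicals are added (8 concentrations, max 100 uM, 0.5% DMSO) for 48 h. Total RNA then undergoes qRT-PCR for ABCC2 with housekeeping normalization.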

[18] = read-out: Broad substrate specificity ATP-binding cassette transporter ABCG2 (Homo sapiens) (UniProt Q9UNQ0); test: LTEA_HepaRG_ABCG2: Life Technologies and Expression Analysis (LTEA) Assay for ABC Transporter (ABCG2) using HepaRG (AID 2283465); conditions: mRNA level, 48 h; actives raise or lower the signal
Procedure, shortened: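 Read-out is ABCG2 mRNA induction or loss quantified by qRT-PCR after 48 h chemical treatment of human HepaRG cells, normalized to three housekeeping genes. Concentrations reached 100 uM top in half-log steps; fitting was bidirectional against 0.5% DMSO.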

[19] = read-out: Tumor necrosis factor receptor superfamily member 6 (Homo sapiens) (UniProt P25445); test: LTEA_HepaRG_FAS: Life Technologies and Expression Analysis (LTEA) Assay for Fas cell surface death receptor (FAS) using HepaRG (AID 2283447); conditions: mRNA level, 48 h; actives raise or lower the signal
Procedure, shortened: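 FAS transcript level was measured by TaqMan qRT-PCR against three housekeeping genes after 48 h chemical exposure. Cells were HepaRG, 0.5% DMSO vehicle, with a top concentration of 100 uM and half-log dilutions over eight points, in duplicate.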

Measured: AC50

Sequence of Broad substrate specificity ATP-binding cassette transporter ABCG2 (Homo sapiens) (Q9UNQ0 whole entry, looked up): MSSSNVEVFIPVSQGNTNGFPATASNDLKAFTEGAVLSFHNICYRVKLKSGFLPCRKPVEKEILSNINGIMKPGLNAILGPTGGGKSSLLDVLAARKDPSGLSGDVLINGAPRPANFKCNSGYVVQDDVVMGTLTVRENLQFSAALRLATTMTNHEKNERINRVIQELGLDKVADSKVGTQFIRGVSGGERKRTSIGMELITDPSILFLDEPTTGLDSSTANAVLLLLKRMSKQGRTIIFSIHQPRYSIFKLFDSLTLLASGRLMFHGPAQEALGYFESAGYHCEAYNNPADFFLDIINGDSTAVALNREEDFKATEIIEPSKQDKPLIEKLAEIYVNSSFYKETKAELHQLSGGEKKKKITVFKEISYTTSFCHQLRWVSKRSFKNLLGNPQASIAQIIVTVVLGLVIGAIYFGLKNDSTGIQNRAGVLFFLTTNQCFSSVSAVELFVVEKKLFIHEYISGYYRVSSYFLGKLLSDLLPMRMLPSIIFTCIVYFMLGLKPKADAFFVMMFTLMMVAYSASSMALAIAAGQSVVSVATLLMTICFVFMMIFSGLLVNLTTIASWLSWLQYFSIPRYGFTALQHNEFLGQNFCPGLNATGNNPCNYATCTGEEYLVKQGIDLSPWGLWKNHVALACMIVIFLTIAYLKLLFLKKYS
Sequence of Fatty acid synthase (Homo sapiens) (P49327 whole entry, looked up): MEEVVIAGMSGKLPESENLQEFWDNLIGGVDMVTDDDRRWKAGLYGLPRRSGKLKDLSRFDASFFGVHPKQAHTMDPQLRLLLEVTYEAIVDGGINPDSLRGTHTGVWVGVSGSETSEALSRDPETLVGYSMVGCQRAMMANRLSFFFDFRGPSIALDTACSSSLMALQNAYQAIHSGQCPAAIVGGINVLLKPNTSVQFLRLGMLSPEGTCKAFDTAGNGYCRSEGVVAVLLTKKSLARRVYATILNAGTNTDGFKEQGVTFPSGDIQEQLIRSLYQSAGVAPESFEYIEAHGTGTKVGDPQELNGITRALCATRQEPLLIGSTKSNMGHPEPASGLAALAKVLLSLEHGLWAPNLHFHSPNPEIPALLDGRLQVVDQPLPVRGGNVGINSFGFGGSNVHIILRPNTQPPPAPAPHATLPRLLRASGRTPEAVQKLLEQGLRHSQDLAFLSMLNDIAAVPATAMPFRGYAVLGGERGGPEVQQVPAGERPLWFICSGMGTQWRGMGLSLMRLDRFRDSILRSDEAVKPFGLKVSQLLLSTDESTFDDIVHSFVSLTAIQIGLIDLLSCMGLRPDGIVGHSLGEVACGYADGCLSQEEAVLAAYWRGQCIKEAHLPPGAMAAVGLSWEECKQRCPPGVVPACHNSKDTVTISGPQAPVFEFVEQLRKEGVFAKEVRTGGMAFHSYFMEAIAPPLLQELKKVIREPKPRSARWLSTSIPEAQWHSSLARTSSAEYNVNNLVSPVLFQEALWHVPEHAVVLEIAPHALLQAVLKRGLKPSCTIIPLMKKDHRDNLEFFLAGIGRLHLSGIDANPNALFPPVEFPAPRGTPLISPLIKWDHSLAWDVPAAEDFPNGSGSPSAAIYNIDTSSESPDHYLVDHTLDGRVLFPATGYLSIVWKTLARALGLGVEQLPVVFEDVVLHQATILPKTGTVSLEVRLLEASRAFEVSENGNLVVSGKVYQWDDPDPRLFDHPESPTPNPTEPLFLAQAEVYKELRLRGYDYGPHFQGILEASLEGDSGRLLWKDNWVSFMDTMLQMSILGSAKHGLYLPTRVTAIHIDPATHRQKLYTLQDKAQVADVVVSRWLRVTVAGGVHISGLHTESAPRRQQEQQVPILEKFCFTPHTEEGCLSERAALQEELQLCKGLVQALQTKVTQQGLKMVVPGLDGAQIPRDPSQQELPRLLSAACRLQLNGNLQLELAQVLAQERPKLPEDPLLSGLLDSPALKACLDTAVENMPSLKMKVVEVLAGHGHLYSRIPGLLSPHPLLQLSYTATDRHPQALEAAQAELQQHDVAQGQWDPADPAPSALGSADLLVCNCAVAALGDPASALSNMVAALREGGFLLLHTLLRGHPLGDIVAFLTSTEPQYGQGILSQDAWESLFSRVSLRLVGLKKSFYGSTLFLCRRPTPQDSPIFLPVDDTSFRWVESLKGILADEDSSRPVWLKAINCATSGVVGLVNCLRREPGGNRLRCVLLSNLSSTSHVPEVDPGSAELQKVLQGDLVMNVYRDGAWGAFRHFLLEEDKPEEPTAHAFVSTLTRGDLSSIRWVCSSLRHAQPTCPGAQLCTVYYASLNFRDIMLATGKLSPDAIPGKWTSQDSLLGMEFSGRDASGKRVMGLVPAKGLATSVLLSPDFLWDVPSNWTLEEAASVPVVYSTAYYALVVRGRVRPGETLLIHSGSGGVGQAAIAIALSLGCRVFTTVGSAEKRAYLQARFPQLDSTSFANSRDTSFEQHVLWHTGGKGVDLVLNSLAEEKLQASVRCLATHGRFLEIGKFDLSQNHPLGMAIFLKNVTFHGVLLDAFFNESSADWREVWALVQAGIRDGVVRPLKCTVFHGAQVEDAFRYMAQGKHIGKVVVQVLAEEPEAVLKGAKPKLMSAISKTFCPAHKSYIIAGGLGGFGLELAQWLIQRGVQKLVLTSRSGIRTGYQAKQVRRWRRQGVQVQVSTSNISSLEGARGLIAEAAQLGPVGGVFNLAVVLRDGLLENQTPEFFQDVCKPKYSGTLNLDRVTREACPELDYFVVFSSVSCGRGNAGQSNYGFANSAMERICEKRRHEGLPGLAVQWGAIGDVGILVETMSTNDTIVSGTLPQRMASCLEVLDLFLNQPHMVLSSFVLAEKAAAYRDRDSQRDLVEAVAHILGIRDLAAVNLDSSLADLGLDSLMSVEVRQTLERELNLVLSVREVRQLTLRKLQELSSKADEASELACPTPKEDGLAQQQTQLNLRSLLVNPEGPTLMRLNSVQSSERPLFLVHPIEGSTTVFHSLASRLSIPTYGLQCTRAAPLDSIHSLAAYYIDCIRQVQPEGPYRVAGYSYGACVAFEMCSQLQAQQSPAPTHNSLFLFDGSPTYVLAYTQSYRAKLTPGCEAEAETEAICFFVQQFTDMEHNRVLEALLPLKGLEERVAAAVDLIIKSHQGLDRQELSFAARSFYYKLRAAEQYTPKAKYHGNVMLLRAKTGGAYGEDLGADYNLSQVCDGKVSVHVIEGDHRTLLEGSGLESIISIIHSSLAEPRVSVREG

c1ccc2c(c1)-c1cccc3cccc-2c13
active: [1] 4.8 µM | [2] 69.1 µM | [8] 33.3 µM
not listed: [19]
inactive: all other assays above

ClCCOCCCl
not listed: [1] | [3]
inactive: all other assays above

Cc1ccc([N+](=O)[O-])cc1
active: [8] 9.92 µM | [13] 2.47 µM | [17] 13 µM
not listed: [1] | [4]
inactive: all other assays above

Brc1ccc(Oc2ccccc2)cc1
active: [8] 50 µM
not listed: [1] | [4]
inactive: all other assays above

CCC[CH2][Sn]([Cl])([CH2]CCC)[CH2]CCC
active: [2] 2.86 µM | [4] 88.1 µM | [5] 81.2 µM | [6] 1.66 µM | [7] 2.31 µM | [8] 2.35 µM | [9] 4.12 µM | [10] 18.8 µM | [11] 50 µM | [13] 3.21 µM | [16] 2.06 µM | [17] 3.8 µM | [18] 1.49 µM
inactive: [12] | [14] | [15]

CCCCCCCCn1sccc1=O
active: [2] 75.1 µM | [5] 83.7 µM | [6] 85.6 µM | [7] 88.9 µM | [8] 32.8 µM | [9] 78.9 µM | [15] 73.8 µM | [16] 72.1 µM
not listed: [1] | [3]
inactive: all other assays above

CC(C)(C)OOC(C)(C)CCC(C)(C)OOC(C)(C)C
active: [8] 64.2 µM
not listed: [1] | [4] | [10]
inactive: all other assays above

Reference: PubChem BioAssay (EPA / NIEHS)
